This is an account of results in PubChem BioAssay (NCATS).

Structures are written as SMILES. Inconclusive results are not listed. Calls of active or inactive are those of the source. Unless noted, calls come from the whole dose curve; as a rule, active = well fitted curve in the direction sought with a large enough effect; inconclusive = small, poorly fitted or top-dose-only effect, or another doubt; inactive = no such curve, though single readings can be large; an effect the other way counts as inactive or inconclusive.

The nature of assay [1]: qHTS profiling of the MIPE4 collection as inhibitors of Plasmodium falciparum (3D7) proliferation (AID 743344; call rule not given here;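 note: scaled between DMSO vehicle wells and 0.29 µM artemisinin as full inhibition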). Particulars: P. falciparum 3D7 in erythrocytes, SYBR Green DNA fluorescence, 72 h; at 28.5 µM unless noted. In short, it runs like this: (§1)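 Erythrocytes infected with P. falciparum (0.3% parasitemia, 2.5% hematocrit) incubated with compounds 72 h at 37 C, 5% CO2. Lysis with saponin/Triton buffer containing SYBR Green I, overnight at room temperature in the dark; DNA fluorescence (485/535 nm) normalised to 0.29 uM artemisinin and DMSO.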

Assay [2] is described as follows: qHTS profiling of the MIPE4 collection as inhibitors of Plasmodium falciparum (DD2) proliferation (AID 743345; call rule not given here). Particulars: P. falciparum Dd2 in erythrocytes, SYBR Green DNA, 72 h; at 28.5 µM unless noted. In short, it runs like this: as §1
The nature of assay [3]: qHTS profiling of the MIPE4 collection as inhibitors of Plasmodium falciparum (HB3) proliferation (AID 743347; call rule not given here;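 note: plate controls were DMSO vehicle wells for no effect and artemisinin wells for full effect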). The following applies: P. falciparum HB3 in erythrocytes, SYBR Green DNA, 72 h; at 28.5 µM unless noted. A digest of the protocol: as §1
Assay [4] is described as follows: qHTS for Inhibitors of the Functional Ribonucleoprotein Complex (vRNP) of Lassa (LASV) Arenavirus: LASV Primary Screen - GLuc reporter signal (AID 1347082; calls by dose curve; tested in HEK293 reporter line; note: % is set by controls: 0 for no effect and ±100 for the full control effect; nearly all actives have a fitted effect of over 60% in size).
Assay [5] in a line: qHTS for Inhibitors of the Functional Ribonucleoprotein Complex (vRNP) of Lassa (LASV) Arenavirus: Viability assay - alamar blue signal for LASV Primary Screen (AID 1347083; calls by dose curve; tested in HEK293 reporter line; note: nearly all actives have a fitted effect of over 80% in size; note: potency is the fitted concentration of half-maximal effect).
Assay [6] can be described thus: qHTS for Inhibitors of the Functional Ribonucleoprotein Complex (vRNP) of Lymphocytic Choriomeningitis Arenaviruses (LCMV): Viability assay - alamar blue signal for LCMV Primary Screen (AID 1347085; calls by dose curve; tested in HEK293 reporter line; note: nearly all actives have a fitted effect of over 80% in size; note: potency is the fitted concentration of half-maximal effect).
In assay [7] the test system is CRL-7250. The assay can be described thus: qHTS assay to identify novel small-molecules to repurpose for Merkel cell carcinoma treatment (AID 1296009). Note: nearly all actives have a fitted effect of over 60% in size. The following applies: MCC and control cell lines, CellTiter-Glo viability, 72 h; series mostly up to 92 µM. In short, it runs like this:
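After compound transfer in DMSO, plates were kept 72 hr at 37 degree celsius. Luminescent ATP signal from CellTiter-Glo served as viability measure, normalized against DMSO and no-cell controls.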

Assay [8] in a line: Validation screen for inhibitors of Lassa infection (AID 463096; calls by dose curve; note: % is set by controls: 0 for no effect and ±100 for the full control effect).
Assay [9] is described as follows: Inducers of the Endoplasmic Reticulum Stress Response (ERSR) in human glioma: Validation (AID 504836). Note: 0% is about no effect. In short, it runs like this:
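ERSR induction read as luciferase luminescence (Bright-Glo, 10 min at room temperature) in stably transfected human U87-MG glioma cells exposed to compounds for 16 h, using GRP78 as sensor.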

Assay [10] concerns the target Nucleoprotein (Lymphocytic choriomeningitis virus (strain Armstrong)) (UniProt P09992). The assay can be described thus: qHTS for Inhibitors of the Functional Ribonucleoprotein Complex (vRNP) of Lymphocytic Choriomeningitis Arenaviruses (LCMV): LCMV Primary Screen - GLuc reporter signal (AID 1347086; calls by dose curve; note: nearly all actives have a fitted effect of over 70% in size; note: potency is the fitted concentration of half-maximal effect; for activity change, negative = inhibition: % is set by controls: 0 for no effect and ±100 for the full control effect).
Assay [11] can be described thus: Primary qHTS to identify inhibitors of SARS-CoV-2 cell entry (AID 1645846; calls by dose curve; note: nearly all actives have a fitted effect of over 45% in size; note: potency is the fitted concentration of half-maximal effect). The following applies: activity change, negative = inhibition: at 57.1 µM (top of the series) unless noted. In short, it runs like this:
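Inhibition of spike-mediated entry was scored in human ACE2-transfected Expi293F cells. Particles were MLV-pseudotyped with Wuhan-Hu-1 S carrying a 19-aa C-terminal deletion; signal was luciferase after two days, scaled between spike PP and fusion-protein-free PP.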

The target of assay [12] is Alpha-galactosidase (Coffea arabica) (UniProt Q42656). The assay can be described thus: Counterscreen for Glucocerebrosidase Inhibitors: qHTS Assay for Coffee Bean alpha-Galactosidase at pH 4.5 (AID 957).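 Note: plate controls were enzyme alone for no effect and no enzyme for full effect.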 A digest of the protocol: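 AC50 values derive from Hill-equation modeling of concentration-response data, normalized to no-enzyme and full-activity controls. The pH 4.5 citrate assay used 2 nM coffee bean enzyme and 80 uM fluorogenic substrate for 20 min.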

Assay [13] has the same target. The assay can be described thus: Counterscreen for Glucocerebrosidase Inhibitors: qHTS Assay for Coffee Bean alpha-Galactosidase at pH 5.9 (AID 998).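 Note: plate controls were uninhibited enzyme for no effect and no-enzyme basal signal for full effect.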 In short, it runs like this:
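Compounds were titrated from 0.7 nM to 77 uM against green coffee bean alpha-galactosidase (2 nM) using 80 uM fluorogenic 4-methylumbelliferyl substrate. After 20 min at room temperature, reactions were stopped at pH 10 and read by fluorescence.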

Assay [14] concerns the target ATP-dependent 6-phosphofructokinase (Trypanosoma brucei brucei) (UniProt O15648). The assay is described as follows: qHTS Validation Assay to Find Inhibitors of T. brucei phosphofructokinase (AID 485368). Particulars: T. brucei PFK enzyme assay, qHTS 7-point titration; at 57.5 µM (top of the series). A digest of the protocol:
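Steps: substrate mix (0.5 mM F6P, 0.1 mM ATP, MgCl2, TEA pH 8.0); compound; 1.25 nM T. brucei PFK; 45 min RT; ATP depletion 10 min; ADP-to-ATP detection 10 min; luminescence read; curve fitting and classification.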

The target in assay [15] is Ubiquitin carboxyl-terminal hydrolase 1 (Homo sapiens) (UniProt O94782). The assay can be described thus: Inhibitors of USP1/UAF1: Pilot qHTS (AID 504865).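 Note: rhodamine fluorescence freed from ubiquitin-rhodamine substrate followed over time; top concentration of the series differs between compounds; % is set by controls: 0 for no effect and ±100 for the full control effect; nearly all actives have a fitted effect of over 35% in size.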 A digest of the protocol:
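In 50mM HEPES pH 7.8 containing 0.5mM EDTA, 1mM TCEP, 0.1 mg/ml BSA and 0.01% Tween-20, 1nM USP1/UAF1 is exposed to compound for 15 min, then Ub-Rho (150nM final) is added and fluorescence is read over time.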

Assay [16] in a line: S16 Schwann cell PMP22 intronic element beta-lactamase assay (AID 624044; calls by dose curve;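 note: 0% = DMSO and -100% = potassium clavulanate positive control; nearly all actives have a fitted effect of over 15% in size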). In short, it runs like this:
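Rat S16 Schwann cells with beta-Lac driven by a PMP22 intronic element, compound-treated 24 h at 37 °C. LiveBLAzer FRET B/G read: 460 nm normalized to potassium clavulanate vs DMSO; 535 nm FRET as viability; concentration-effect curves classified.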

A short description of assay [17]: HTS Assay for Allosteric Antagonists of the Human D2 Dopamine Receptor: Hit Validation in HTRF (AID 624455).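 Note: stable D1 dopamine receptor cell line scored for blocking the D1 response; % is set by controls: 0 for no effect and ±100 for the full control effect.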 In short, it runs like this:
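Signal from an HTRF read-out in D1-expressing stable cells gave hit activity as inhibition of the D1 response.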

Assay [18] concerns the target Arylsulfatase A (Homo sapiens) (UniProt P15289). The assay is described as follows: qHTS screen for enhancers of Arylsulfatase A (ASA1): LOPAC Validation Assay (AID 720538). Note: 0% is about no effect. A digest of the protocol:
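MLD patient fibroblasts (SV40, ASA-I179S), 1536-well; adhere 6 hrs; cpd 48h, 37 degree C, 5% CO2; pNCS 0.5mM final in lysis buffer, 14h RT; stop 1N NaOH final; fluor. Ex525/Em598.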

Assay [19] is described as follows: Cytotoxicity counterscreen for inhibitors of SARS-CoV-2 cell entry (AID 1645845; calls by dose curve; note: nearly all actives have a fitted effect of over 50% in size). A digest of the protocol: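 48 h compound treatment (after 1 h preincubation), HEK293-ACE2 cells, 37 C/5% CO2; ATP luminescence endpoint; normalized to cell wells and media blanks.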
Assay [20] addresses Nuclear receptor subfamily 1 group I member 3 (Homo sapiens) (UniProt Q14994). The assay can be described thus: Primary qHTS for antagonist of constitutive androstane receptor (CAR) against the NCATS DSHEA and TCM libraries (AID 1794836).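 Note: HepG2 cells stably expressing hCAR with CYP2B6 luciferase reporter stimulated by CITCO.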 A digest of the protocol: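 Antagonist mode: CAR reporter luminescence (ONE-Glo) in HepG2-CYP2B6-hCAR cells stimulated with 48 uM CITCO (final) over 24 h at 37 C, compounds titrated; viability read first by CellTiter-Fluor fluorescence.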

Assay [21] can be described thus: KB-8-5-11 P-gp reporter qHTS against the NCATS DSHEA and TCM libraries (AID 1919977). Note: 0% is about no effect. A digest of the protocol: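 KB-8-5-11, 500 cells/well, DMEM/10% FBS without colchicine; 4 h attach; cpd titrations, 72 h, 37C/5% CO2; CellTiter-Glo, 30 min RT, luminescence.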

Nucleoprotein (Lymphocytic choriomeningitis virus (strain Armstrong)), sequence (P09992 whole entry, looked up): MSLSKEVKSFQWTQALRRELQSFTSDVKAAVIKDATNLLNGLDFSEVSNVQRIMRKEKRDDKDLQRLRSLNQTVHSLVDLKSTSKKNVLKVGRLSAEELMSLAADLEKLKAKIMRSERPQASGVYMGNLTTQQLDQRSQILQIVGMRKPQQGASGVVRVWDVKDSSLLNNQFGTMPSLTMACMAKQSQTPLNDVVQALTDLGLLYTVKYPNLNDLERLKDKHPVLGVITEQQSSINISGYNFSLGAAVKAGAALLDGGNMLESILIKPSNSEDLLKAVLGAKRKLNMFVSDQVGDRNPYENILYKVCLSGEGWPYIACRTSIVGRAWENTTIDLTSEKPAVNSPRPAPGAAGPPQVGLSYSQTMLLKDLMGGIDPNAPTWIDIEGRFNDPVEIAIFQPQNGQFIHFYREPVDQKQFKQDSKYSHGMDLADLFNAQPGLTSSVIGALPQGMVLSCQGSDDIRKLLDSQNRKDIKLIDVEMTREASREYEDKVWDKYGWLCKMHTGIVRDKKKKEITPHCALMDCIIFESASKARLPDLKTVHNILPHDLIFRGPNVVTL
Alpha-galactosidase (Coffea arabica), sequence (Q42656 whole entry, looked up): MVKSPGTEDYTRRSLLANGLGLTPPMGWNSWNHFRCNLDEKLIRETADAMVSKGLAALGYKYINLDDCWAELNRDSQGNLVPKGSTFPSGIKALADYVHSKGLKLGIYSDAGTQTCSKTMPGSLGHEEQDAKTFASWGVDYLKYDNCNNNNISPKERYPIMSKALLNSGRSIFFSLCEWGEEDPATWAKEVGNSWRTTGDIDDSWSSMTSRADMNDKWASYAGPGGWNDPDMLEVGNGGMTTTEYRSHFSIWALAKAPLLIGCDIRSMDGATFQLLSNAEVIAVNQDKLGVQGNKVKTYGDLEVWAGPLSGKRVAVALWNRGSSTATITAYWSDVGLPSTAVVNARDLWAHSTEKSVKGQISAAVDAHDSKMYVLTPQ
Arylsulfatase A (Homo sapiens), sequence (P15289 whole entry, looked up): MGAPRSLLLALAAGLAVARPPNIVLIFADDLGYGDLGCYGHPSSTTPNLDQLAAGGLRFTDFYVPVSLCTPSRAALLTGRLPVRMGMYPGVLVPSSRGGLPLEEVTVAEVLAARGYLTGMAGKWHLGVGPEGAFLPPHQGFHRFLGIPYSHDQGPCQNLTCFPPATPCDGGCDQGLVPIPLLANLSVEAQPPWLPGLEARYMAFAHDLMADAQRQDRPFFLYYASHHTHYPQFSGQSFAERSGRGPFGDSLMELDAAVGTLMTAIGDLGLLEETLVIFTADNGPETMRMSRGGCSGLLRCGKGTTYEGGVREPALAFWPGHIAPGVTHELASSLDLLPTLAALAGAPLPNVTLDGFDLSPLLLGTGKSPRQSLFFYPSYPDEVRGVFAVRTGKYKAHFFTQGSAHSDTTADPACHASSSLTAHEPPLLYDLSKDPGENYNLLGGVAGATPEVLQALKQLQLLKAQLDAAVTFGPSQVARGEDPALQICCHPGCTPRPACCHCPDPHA
Ubiquitin carboxyl-terminal hydrolase 1 (Homo sapiens), sequence (O94782 whole entry, looked up): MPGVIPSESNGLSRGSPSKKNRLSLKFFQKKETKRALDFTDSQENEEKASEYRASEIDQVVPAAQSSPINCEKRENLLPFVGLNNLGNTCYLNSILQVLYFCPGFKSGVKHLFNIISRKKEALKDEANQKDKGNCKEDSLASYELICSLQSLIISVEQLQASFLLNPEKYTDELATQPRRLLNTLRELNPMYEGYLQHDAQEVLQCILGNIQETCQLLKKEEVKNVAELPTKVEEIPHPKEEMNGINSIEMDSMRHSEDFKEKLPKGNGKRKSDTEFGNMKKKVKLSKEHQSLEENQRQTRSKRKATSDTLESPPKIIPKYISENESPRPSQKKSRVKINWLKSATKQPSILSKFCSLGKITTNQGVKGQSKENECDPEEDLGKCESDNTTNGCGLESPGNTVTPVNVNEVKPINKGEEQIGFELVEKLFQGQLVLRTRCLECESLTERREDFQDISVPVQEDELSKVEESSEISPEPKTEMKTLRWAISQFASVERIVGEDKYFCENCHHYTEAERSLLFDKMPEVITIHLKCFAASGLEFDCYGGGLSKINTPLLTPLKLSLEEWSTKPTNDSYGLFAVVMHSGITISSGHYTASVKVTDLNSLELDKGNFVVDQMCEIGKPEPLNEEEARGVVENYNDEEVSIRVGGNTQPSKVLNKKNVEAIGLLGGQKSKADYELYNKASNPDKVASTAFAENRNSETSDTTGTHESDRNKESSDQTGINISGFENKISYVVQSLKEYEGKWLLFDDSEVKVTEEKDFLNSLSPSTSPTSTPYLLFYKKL
ATP-dependent 6-phosphofructokinase (Trypanosoma brucei brucei), sequence (O15648 whole entry, looked up): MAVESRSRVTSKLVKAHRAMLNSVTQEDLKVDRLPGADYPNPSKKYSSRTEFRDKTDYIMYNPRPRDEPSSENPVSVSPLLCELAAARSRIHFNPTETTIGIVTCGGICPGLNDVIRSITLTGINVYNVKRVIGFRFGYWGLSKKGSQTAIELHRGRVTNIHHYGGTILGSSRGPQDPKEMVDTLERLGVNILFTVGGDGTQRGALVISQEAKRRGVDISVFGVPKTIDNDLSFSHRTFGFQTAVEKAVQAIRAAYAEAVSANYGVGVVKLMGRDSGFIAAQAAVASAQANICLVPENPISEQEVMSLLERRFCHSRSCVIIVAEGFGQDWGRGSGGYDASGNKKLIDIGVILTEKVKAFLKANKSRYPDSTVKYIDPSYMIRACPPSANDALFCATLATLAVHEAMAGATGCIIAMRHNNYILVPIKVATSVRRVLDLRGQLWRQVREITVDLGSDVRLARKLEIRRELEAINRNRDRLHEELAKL
Nuclear receptor subfamily 1 group I member 3 (Homo sapiens), sequence (Q14994 whole entry, looked up): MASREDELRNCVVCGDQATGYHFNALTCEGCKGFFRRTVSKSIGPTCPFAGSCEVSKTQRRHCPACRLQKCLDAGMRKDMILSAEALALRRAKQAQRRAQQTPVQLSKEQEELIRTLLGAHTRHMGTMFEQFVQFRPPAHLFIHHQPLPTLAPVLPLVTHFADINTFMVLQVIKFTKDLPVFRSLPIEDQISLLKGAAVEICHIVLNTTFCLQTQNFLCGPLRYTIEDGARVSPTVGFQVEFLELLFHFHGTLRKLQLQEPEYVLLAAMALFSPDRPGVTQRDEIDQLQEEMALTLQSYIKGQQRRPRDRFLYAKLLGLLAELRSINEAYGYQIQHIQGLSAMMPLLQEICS

In the case of `CCOC1OC(=O)C[C@H]1NC(=O)[C@@H]1CCCN1C(=O)[C@@H](NC(=O)c1ccc(N)c(Cl)c1)C(C)(C)C` (some centres undefined), the parasite growth, % of DMSO control in assay [1] came to 265%. In assay [2], this molecule had a parasite growth remaining, % of DMSO control (lower = more inhibition) of 97.4%. In [3], this molecule gave a growth, % of control of 216%. Moreover, the Potency entry in assay [4], in [5], in [6] and in assay [7] was “inactive” in each case.

`CCN1CCCC1CNC(=O)c1cc(S(N)(=O)=O)ccc1OC` (centres undefined): the Potency result in [8], in assay [4], in assay [5], in assay [6], in [10] and in assay [7] was “inactive” throughout. Besides, the call in [9] was inactive.

In turn, `CC(C)N(CC[C@H](c1ccccc1)c1cc(CO)ccc1O)C(C)C` displayed a parasite growth, % of DMSO control in [1] of 81.5%. In addition, the parasite growth remaining, % of DMSO control (lower = more inhibition) in assay [2] came to 83.7%. In addition, the Potency result in [4], in assay [5], in assay [6], in assay [10] and in [7] was “inactive” in each case.

Consider `COC1CCC(C(=O)c2ccc3nc4c(cc3c2)CCCO4)CC1` (centres undefined), for which the Potency entry in assay [4], in [5], in [6], in assay [10], in assay [11] and in [7] was “inactive” each time.

`O=[N+]([O-])c1ccc(-c2nc(-c3ccc(F)cc3)c(-c3ccncc3)[nH]2)cc1`: the molecule was called inactive in assay [12], in [13] and in assay [9]. The Potency entry in [8], in assay [4], in assay [5], in assay [6], in [10] and in [7] was “inactive” in each case.

Turning to `COc1cc2c(cc1OC)C1CC(=O)C(CC(C)C)CN1CC2` (centres undefined), the outcome in assay [14], in assay [9] and in assay [17] was inactive. Further, the Potency entry in [15], in [16], in [18], in assay [4], in assay [5] and in assay [6] was “inactive” in each case. Further, the Potency entry in assay [10], in assay [19] and in assay [7] was “inactive” in each case. Also, the activity change, negative = inhibition in assay [11] was -3.6%.

Consider `COc1cc(O)c2c(c1)C(=O)c1cc(C)cc(O)c1C2=O`, for which the Potency entry in assay [4], in assay [5], in assay [6], in [10], in assay [20] and in assay [7] was “inactive” in each case. In addition, in assay [21], the call was inactive.

As to `COc1ccc2cc([S+]([O-])Cc3ncc(C)c(OC)c3C)nc2c1`, in assay [9], the molecule was classed as inactive. In addition, the Potency entry in assay [4], in assay [5], in assay [6], in assay [10] and in assay [7] was “inactive” each time.

For `O=C(NC1CCOCC1)c1ccc(-c2cc(-c3cn[nH]c3-c3ccccn3)ccn2)cc1`, the Potency entry in [4], in assay [5], in assay [6], in assay [10] and in assay [7] was “inactive” in each case. The activity change, negative = inhibition in assay [11] was -3.94%.

Take `COc1ccc2cc(-c3nc(-c4ccc(S(C)=O)cc4)[nH]c3-c3ccncc3)ccc2c1` (centres undefined): the Potency result in [4] and in assay [7] was “inactive” each time. In addition, the Potency in assay [5] was 24.3 µM (active); in assay [6], 4.85 µM (active); in assay [10], 17.2 µM (active); in assay [11] it was 31.6 µM (active).

As to `OC1CCC(Nc2ncc3nc(Nc4c(F)cc(F)cc4F)n([C@@H]4CCOC4)c3n2)CC1` (some centres undefined), the Potency result in assay [4], in assay [19] and in assay [7] was “inactive” throughout. Also, the Potency in [5] was 24.3 µM (active); in [6] it was 21.7 µM (active).
